# In PubChem BioAssay:
# Where “and” joins values, the source holds several entries; their conditions need not be identical. Identical values can stand only once. Calls of active or inactive are those of the source. Unless noted, the rule behind the calls is not given here.
# Legend:
# [1] = tested on: Wnt5a (protein binding on small-molecule microarray); test: Wnt5a binders on small-molecule microarray, primary screen, biophysical, 635/667 nm fluorescence (AID 1142); conditions: 635 nm fluorescence, higher = more signal;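 note: fluorescence read at 667 nm with signal to noise per printed feature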
# [2] = cell viability in Huh7 cells, primary screen, cytotoxicity control for HCV replication inhibitor project, CellTiter-Glo luminescence, basal, 48 h (AID 1143); conditions: Huh7 HCV replicon, higher = more signal, called active from +8 up or from −8 down;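 note: Huh7 hepatoma cells carrying a hepatitis C replication reporter with no stimulus; test concentration not given here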
# [3] = P. aeruginosa biofilm formation inhibitors, primary screen, PAO1 strain, BacTiter-Glo luminescence, LB-PBS (AID 1144); conditions: 12 h, higher = more signal
# [4] = CREB reporter modulators without forskolin, primary screen, cell-based, PC12, CRE-LacZ reporter, unstimulated (AID 1145); conditions: no forskolin, luminescence, 4.5 h, higher = more signal, called active from +8 up or from −8 down
# [5] = CREB reporter modulators under forskolin, primary screen, cell-based, PC12, CRE-LacZ reporter, forskolin-stimulated (AID 1146); conditions: luminescence, 4.5 h, higher = more signal, called active from +8 up or from −8 down;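 note: PC12 cells with 6xCRE LacZ reporter stimulated by forskolin 10 µM; beta-galactosidase reporter signal reflecting CREB driven transcription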
# [6] = molecular target: Streptavidin (Streptomyces avidinii) (UniProt P22629); test: streptavidin binders on small-molecule microarray, primary screen, artefact control for SMM compound annotation, biophysical, 635/667 nm fluorescence (AID 1147); conditions: streptavidin binding, higher = more signal;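 note: signal reflects streptavidin binding to arrayed compounds as a control protein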
# Sequence of Streptavidin (Streptomyces avidinii) (P22629 whole entry, looked up): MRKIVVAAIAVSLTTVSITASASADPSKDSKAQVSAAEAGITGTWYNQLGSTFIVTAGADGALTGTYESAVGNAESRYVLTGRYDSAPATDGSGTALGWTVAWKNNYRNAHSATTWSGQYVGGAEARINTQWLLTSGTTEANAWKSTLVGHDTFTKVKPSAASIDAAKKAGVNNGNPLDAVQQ
# [7] = small-molecule binders of probe aInhba, primary screen, biochemical, small-molecule microarray, 635/667 nm fluorescence (AID 1148); conditions: higher = more signal;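 note: score merges 667nm spot fluorescence with signal-to-noise for antibody binding to printed compounds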
# [8] = molecular target: Torsin-1A (Homo sapiens) (UniProt O14656); test: torsin A binders from cell lysate, primary screen, small-molecule microarray, wild-type, 635/667 nm (AID 1149); conditions: COS7 hTOR1A-WT lysate, 635 nm fluorescence, higher = more signal
# Sequence of Torsin-1A (Homo sapiens) (O14656 whole entry, looked up): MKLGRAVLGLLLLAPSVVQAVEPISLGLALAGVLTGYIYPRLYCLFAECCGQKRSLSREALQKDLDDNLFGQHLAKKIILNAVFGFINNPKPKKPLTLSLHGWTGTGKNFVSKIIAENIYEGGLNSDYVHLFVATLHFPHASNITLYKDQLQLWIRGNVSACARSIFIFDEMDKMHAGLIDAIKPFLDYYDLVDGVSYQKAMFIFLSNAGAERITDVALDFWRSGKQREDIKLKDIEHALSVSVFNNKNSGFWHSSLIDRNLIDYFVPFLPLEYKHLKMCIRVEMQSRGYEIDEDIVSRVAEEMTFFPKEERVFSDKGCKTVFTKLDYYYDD
# [9] = molecular target: Torsin-1A (Homo sapiens) (UniProt O14656); test: small-molecule binders of mutant TOR1A in lysate, primary screen, cell lysate, small-molecule microarray, COS7 lysate, 635/667 nm fluorescence (AID 1150); conditions: COS7 hTOR1A mutant lysate, 635 nm fluorescence, higher = more signal;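 note: score pools 667 nm emission and signal to noise measuring lysate protein binding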
# [10] = tested on: Sonic hedgehog protein (Shh); test: small-molecule binders of Shh protein, primary screen, biochemical, small-molecule microarray, 635/667 nm fluorescence (AID 1151); conditions: small-molecule microarray binding, 635 nm fluorescence; higher = more signal;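 note: Shh protein binding to compounds spotted on small-molecule microarray slides; score combines spot fluorescence intensity with signal-to-noise across triplicate slides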
# [11] = E. coli DRC41 culture turbidity changes, primary screen, E. coli filamentation inducer project, strain DRC41, OD650, 48 h (AID 1152);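 note: E. coli MC1000 strain DRC41 lacking acrAB efflux pump and sulA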; conditions: E. coli DRC41 (acrAB sulA), higher = more signal, called active from +8 up or from −8 down
# [12] = small-molecule binders of probe aLefty1, primary screen, biochemical, small-molecule microarray, 635/667 nm fluorescence (AID 1153); conditions: higher = more signal;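 note: score merges spot fluorescence with signal-to-noise ratio from the scanned slide images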
# [13] = PSAC antagonists in infected red cells, primary screen, cell-based, P. falciparum Indochina, OD700, 1 h (AID 1154); conditions: P. falciparum Indochina infected RBC osmotic lysis, higher = more signal, called active from +8 up or from −8 down
# [14] = PSAC antagonists in infected red cells, primary screen, cell-based, P. falciparum Indochina, OD700, 2 h (AID 1155);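 note: lysis reports solute entry through the parasite surface anion channel PSAC; channel blockers reduce lysis of infected cells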; conditions: P. falciparum Indochina infected erythrocytes, osmotic lysis OD700; higher = more signal, called active from +8 up or from −8 down
# [15] = osmotic lysis modulators in infected erythrocytes, primary screen, PSAC antagonist project, cell-based, P. falciparum Indochina, OD700, 3 h (AID 1156); conditions: higher = more signal, called active from +8 up or from −8 down
# [16] = PSAC antagonists in infected red cells, primary screen, cell-based, P. falciparum Indochina, OD700, 18 h (AID 1157); conditions: P. falciparum Indochina infected erythrocytes, osmotic lysis OD700, 18 h; higher = more signal, called active from +8 up or from −8 down
# [17] = modulators of S6 phosphorylation in cells, primary screen, cell-based, A549, cytoblot, luminescence, serum-stimulated (AID 1158); conditions: A549 phospho-S6 cytoblot, 5 h, higher = more signal;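 note: serum-stimulated A549 lung adenocarcinoma cells; signal is phosphorylated S6 detected by cytoblot immunostaining with HRP secondary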
# [18] = molecular target: NADPH oxidase 2 (Homo sapiens) (UniProt P04839); test: NOX2-dependent H2O2 signal modulators, primary screen, NOX inhibitor project, cell-based, HEK293-NOX2, PMA-stimulated, Amplex Red fluorescence (AID 1159); conditions: 45 min, higher = more signal, called active from +8 up or from −8 down; note: test concentration not given here
# Sequence of NADPH oxidase 2 (Homo sapiens) (P04839 whole entry, looked up): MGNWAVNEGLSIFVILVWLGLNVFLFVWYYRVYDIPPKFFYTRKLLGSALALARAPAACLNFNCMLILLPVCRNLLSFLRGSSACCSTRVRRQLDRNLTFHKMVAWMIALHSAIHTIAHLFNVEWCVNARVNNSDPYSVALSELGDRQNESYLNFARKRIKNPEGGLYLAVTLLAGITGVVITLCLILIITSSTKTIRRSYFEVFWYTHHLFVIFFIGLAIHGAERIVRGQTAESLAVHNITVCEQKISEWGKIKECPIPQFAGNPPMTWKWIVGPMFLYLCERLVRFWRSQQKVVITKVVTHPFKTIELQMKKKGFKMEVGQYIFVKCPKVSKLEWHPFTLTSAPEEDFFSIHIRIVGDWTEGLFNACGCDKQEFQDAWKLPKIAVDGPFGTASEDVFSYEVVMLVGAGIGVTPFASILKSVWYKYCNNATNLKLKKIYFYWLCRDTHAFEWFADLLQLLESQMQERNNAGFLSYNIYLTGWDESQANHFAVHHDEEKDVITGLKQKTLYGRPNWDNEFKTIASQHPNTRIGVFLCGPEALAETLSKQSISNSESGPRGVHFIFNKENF
# [19] = molecular target: NADPH oxidase 4 (Homo sapiens) (UniProt Q9NPH5); test: NOX4-dependent H2O2 signal modulators, primary screen, NOX inhibitor project, cell-based, HEK293-NOX4, tetracycline-induced, Amplex Red fluorescence (AID 1160); conditions: 45 min, higher = more signal, called active from +8 up or from −8 down
# Sequence of NADPH oxidase 4 (Homo sapiens) (Q9NPH5 whole entry, looked up): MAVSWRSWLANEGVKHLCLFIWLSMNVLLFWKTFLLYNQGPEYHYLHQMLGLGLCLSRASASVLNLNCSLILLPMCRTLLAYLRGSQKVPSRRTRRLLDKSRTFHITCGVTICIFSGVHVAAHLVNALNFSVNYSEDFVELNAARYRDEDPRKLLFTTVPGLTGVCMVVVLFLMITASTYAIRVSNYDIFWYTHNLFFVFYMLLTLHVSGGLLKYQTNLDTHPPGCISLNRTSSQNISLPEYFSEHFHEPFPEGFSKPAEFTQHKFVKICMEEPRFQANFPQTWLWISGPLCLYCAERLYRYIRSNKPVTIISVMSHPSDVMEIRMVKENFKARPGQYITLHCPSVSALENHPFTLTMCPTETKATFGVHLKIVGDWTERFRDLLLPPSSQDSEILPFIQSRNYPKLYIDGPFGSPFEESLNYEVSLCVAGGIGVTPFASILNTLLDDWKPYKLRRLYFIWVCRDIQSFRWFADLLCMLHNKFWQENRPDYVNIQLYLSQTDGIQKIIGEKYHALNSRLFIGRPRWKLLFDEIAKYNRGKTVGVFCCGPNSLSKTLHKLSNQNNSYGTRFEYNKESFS
# [20] = molecular target: NADPH oxidase 5 (Homo sapiens) (UniProt Q96PH1); test: NOX5-dependent H2O2 signal modulators, primary screen, NOX inhibitor project, cell-based, HEK293-NOX5, Amplex Red fluorescence (AID 1161); conditions: HEK293-NOX5, ionomycin, 45 min, higher = more signal
# Sequence of NADPH oxidase 5 (Homo sapiens) (Q96PH1 whole entry, looked up): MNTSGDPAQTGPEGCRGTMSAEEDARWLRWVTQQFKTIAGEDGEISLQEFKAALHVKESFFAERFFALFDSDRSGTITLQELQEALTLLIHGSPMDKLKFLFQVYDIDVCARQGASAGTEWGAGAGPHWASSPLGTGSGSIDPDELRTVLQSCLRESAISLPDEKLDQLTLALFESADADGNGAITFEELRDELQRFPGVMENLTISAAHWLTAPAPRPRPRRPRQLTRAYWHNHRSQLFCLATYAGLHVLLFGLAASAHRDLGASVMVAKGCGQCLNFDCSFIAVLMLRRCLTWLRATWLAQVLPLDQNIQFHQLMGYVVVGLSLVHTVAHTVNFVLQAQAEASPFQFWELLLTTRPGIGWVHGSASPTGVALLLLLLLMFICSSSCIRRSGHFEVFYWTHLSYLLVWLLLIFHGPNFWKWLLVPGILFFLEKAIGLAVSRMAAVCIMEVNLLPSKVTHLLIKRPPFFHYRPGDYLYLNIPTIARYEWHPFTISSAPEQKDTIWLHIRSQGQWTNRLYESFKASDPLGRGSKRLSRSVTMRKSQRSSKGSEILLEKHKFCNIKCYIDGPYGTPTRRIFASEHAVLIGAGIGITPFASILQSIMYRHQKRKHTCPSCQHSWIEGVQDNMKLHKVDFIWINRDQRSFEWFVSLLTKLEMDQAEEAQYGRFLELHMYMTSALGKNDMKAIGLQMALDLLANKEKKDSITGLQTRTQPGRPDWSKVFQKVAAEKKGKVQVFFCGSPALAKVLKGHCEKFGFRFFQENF
SMILES,composite z-score [1],z-score [2],z-score [3],z-score [4],z-score [5],composite z-score [6],composite z-score [7],composite z-score [8],composite z-score [9],composite z-score [10],z-score [11],composite z-score [12],z-score [13],z-score [14],z-score [15],z-score [16],z-score [17],z-score [18],z-score [19],z-score [20]
CCN1C(=O)[C@H]2[C@H]3[C@H](O)[C@H](O)CC(=NOC)[C@@H]3CC[C@H]2C1=O,-0.254,0.359 (inactive),-1.16 (inactive),-1.12 (inactive),-0.154 (inactive),-0.125,-0.0762,-0.477,-0.115,-0.13,-0.589 (inactive),-0.0654,0.637 (inactive),0.628 (inactive),0.47 (inactive),0.269 (inactive),0.815,-0.0884 (inactive),0.545 (inactive),-0.274
COC(=O)C1=C(C)N(Cc2ccccc2)C2=C(C(C)=O)C[C@@](O)(C(=O)OC)C(=O)N2[C@@H]1c1ccccc1,0.491 and 0.0879,-0.451 (inactive) and -1.18 (inactive),-2.16 (inactive),3.35 (inactive) and 4.53 (inactive),-0.711 (inactive) and -0.239 (inactive),-0.192 and -0.271,0.0212 and -0.0136,1.39 and 0.336,1.69 and -0.0069,1.74 and 0.806,0.125 (inactive) and -0.635 (inactive),-0.147 and 0.0732,0.0793 (inactive) and -0.0501 (inactive),-1.13 (inactive) and -0.742 (inactive),0.0531 (inactive) and -0.0986 (inactive),-1.62 (inactive) and -0.838 (inactive),0.268 and 2.46,0.627 (inactive) and 0.462 (inactive),0.993 (inactive) and 0.524 (inactive),1 and 1.04
C=CCN(C(=O)C(c1cccs1)N(C(=O)/C=C\C(=O)O)c1c(Cl)cccc1CO)C(C)(C)C (centres undefined),-1.15 and -1.26,0.389 (inactive) and 0.124 (inactive),0.933 (inactive) and 1.26 (inactive),0.325 (inactive) and 0.471 (inactive),-0.386 (inactive) and -0.514 (inactive),-1.61 and -1.09,-0.341 and -0.164,-3.44 and -4.12,-3.15 and -2.91,-1.98 and -2.58,-0.773 (inactive) and -1.1 (inactive),0.045 and 0.192,0.294 (inactive) and 0.153 (inactive),-0.0344 (inactive) and -0.313 (inactive),-0.741 (inactive) and -0.659 (inactive),-0.134 (inactive) and -0.0608 (inactive),-0.483 and -0.409,0.239 (inactive) and 0.261 (inactive),-0.827 (inactive) and -0.628 (inactive),-0.328 and 0.528
CO[C@@H]1COC(=O)[C@H](Cc2ccccc2)NC(=O)CC=C[C@@H](C)[C@H](OC)COC(=O)[C@@H](C)NC(=O)CC=C[C@H]1C,-0.21 and 0.189,-0.656 (inactive) and -1.53 (inactive),–,0.345 (inactive) and -0.39 (inactive),-0.95 (inactive) and -1.65 (inactive),-0.0436 and -0.304,-0.0986 and -0.319,1.37 and 0.668,0.671 and 0.335,2.07 and 1.98,-0.582 (inactive) and 0.887 (inactive),-0.0536 and -0.425,-0.712 (inactive) and -0.142 (inactive),-0.999 (inactive) and -0.463 (inactive),0.932 (inactive) and 0.0469 (inactive),-2.07 (inactive) and -1.44 (inactive),0.758 and 0.682,0.0254 (inactive) and -0.582 (inactive),0.859 (inactive) and 0.551 (inactive),-0.106 and 0.66
C=CCN(C(=O)C1N(C(C)(C)CO)C(=O)C2C(C(=O)O)C3C=CC21O3)c1ccc(OC)cc1 (centres undefined),-0.737 and -0.572,-0.265 (inactive) and -0.156 (inactive),1.42 (inactive),-0.761 (inactive) and -0.501 (inactive),-1.27 (inactive) and -0.62 (inactive),-1.73 and -1.67,-0.227 and -0.38,-2.67 and -1.85,-1.25 and -2.3,-0.639 and -2.16,2.14 (inactive) and 0.776 (inactive),-0.0544 and -0.333,2.3 (inactive) and -0.0606 (inactive),-0.613 (inactive) and -0.0765 (inactive),-1.82 (inactive) and 0.228 (inactive),-0.646 (inactive) and -0.183 (inactive),0.228 and -0.0837,0.833 (inactive) and -0.0915 (inactive),-2.16 (inactive) and -2.56 (inactive),0.782 and -1.03
CCOC(=O)[C@@H]1CC=C2CC1C(=O)N1CCC[C@@H]1[C@H]2O[Si](C)(C)C(C)(C)C (some centres undefined),-0.12 and -0.752,0.856 (inactive) and -3.46 (inactive),0.318 (inactive) and 0.0257 (inactive),-0.692 (inactive) and -1.5 (inactive),1.25 (inactive) and -1.04 (inactive),-0.759 and -2.05,0.027 and -0.319,-0.408 and -2.35,-0.0943 and -2.33,-0.085 and -0.0655,-1.02 (inactive) and -0.796 (inactive),-0.199 and -0.417,-0.0845 (inactive) and 0.699 (inactive),-0.474 (inactive) and 0.0056 (inactive),-0.495 (inactive) and 0.882 (inactive),-0.0374 (inactive) and 0.133 (inactive),0.308 and -0.0299,-0.0861 (inactive) and -0.161 (inactive),1.2 (inactive) and -0.116 (inactive),-1.02 and -2.48
